Measured values reported in PubChem BioAssay (NCI).
About 79,000 compounds went through this panel and 15% of them were active in at least one assay; those are over-represented in the sample as a whole. Rule as the data show it: active = growth inhibition above about 70%; inactive = the rest.

Key:
[1] = NCI Yeast Anticancer Drug Screen. Data for the wt1 strain (AID 149);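 also: 0% = growth of vehicle-treated wt1 cultures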; details: S. cerevisiae wt1 strain (SPY 50644) growth inhibition, stronger effect = higher value
Procedure, shortened: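 wt1 yeast, compound-treated; % growth inhibition vs vehicle control.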

[2] = NCI Yeast Anticancer Drug Screen. Data for the mgt1 strain (AID 153); details: S. cerevisiae mgt1 mutant growth inhibition, stronger effect = higher value
Procedure, shortened: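 Compounds were applied to mgt1 mutant yeast, and growth was then compared against vehicle-treated control cultures to give percent inhibition.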

[3] = NCI Yeast Anticancer Drug Screen. Data for the rad50 strain (AID 155);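 also: 0% = growth of vehicle-only cultures of the same strain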; details: S. cerevisiae rad50 strain growth inhibition, stronger effect = higher value
Procedure, shortened: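 Genetically altered yeast (DNA repair pathway); compound treatment; growth inhibition vs vehicle ctrl.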

[4] = NCI Yeast Anticancer Drug Screen. Data for the mec2-1 strain (AID 157); details: S. cerevisiae mec2-1 strain, stronger effect = higher value
Procedure, shortened: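 Compounds were applied to mec2-1 yeast cells. Their growth was then compared with that of vehicle-treated cultures to give growth inhibition.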

[5] = NCI Yeast Anticancer Drug Screen. Data for the rad14 strain (AID 159);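 also: 0% = growth of vehicle-treated control cultures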; details: S. cerevisiae rad14 strain growth inhibition, stronger effect = higher value
Procedure, shortened: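 Test compounds were applied to a repair-deficient yeast strain. Its growth was then compared with that of cultures given vehicle alone, and inhibition was expressed relative to those controls.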

[6] = NCI Yeast Anticancer Drug Screen. Data for the sgs1 mgt1 strain (AID 161);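 also: 0% = growth of cultures given vehicle only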; details: S. cerevisiae sgs1 mgt1 strain, stronger effect = higher value
Procedure, shortened: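 This yeast growth screen uses a strain with defined DNA-repair lesions; compound-treated growth is compared with vehicle-treated growth.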

[7] = NCI Yeast Anticancer Drug Screen. Data for the CLN2oe strain (AID 163);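 also: 0% = growth of vehicle-only control cultures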; details: S. cerevisiae CLN2oe strain, stronger effect = higher value
Procedure, shortened: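 Cells of an engineered yeast line with disturbed cell-cycle regulation are treated with compound. Inhibition of growth is then calculated relative to the vehicle-treated reference.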

[8] = NCI Yeast Anticancer Drug Screen. Data for the cln2 rad14 strain (AID 165);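 also: 0% = growth equal to vehicle treated cultures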; details: S. cerevisiae cln2 rad14 strain, stronger effect = higher value
Procedure, shortened: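 Strain: cln2 rad14 yeast, altered in cell cycle control and DNA damage repair. Read-out: growth inhibition vs vehicle.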

[9] = NCI Yeast Anticancer Drug Screen. Data for the bub3 strain (AID 167); details: S. cerevisiae bub3 mutant strain, stronger effect = higher value
Procedure, shortened: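 Yeast carrying a defined mutation is treated with each compound, and growth is compared with that of vehicle-exposed cells to give inhibition.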

[10] = NCI Yeast Anticancer Drug Screen. Data for the wt2 strain (AID 169);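 also: 0% = growth of vehicle-treated yeast cultures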; details: S. cerevisiae wt2 strain growth inhibition, stronger effect = higher value
Procedure, shortened: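 Growth of compound-treated yeast is measured and expressed as inhibition relative to vehicle-only controls.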

[11] = NCI Yeast Anticancer Drug Screen. Data for the mlh1 strain (AID 171);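 also: 0% = growth of vehicle-treated control cultures of the same strain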; details: S. cerevisiae mlh1 strain growth inhibition, stronger effect = higher value
Procedure, shortened: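 Test agents were incubated with yeast bearing a defined DNA damage repair or cell cycle control alteration; values are growth inhibition normalised to vehicle-treated cultures.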

[12] = NCI Yeast Anticancer Drug Screen. Data for the sgs1 strain (AID 173);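 also: 0% = growth of vehicle-only control cultures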; details: S. cerevisiae sgs1 mutant, stronger effect = higher value
Procedure, shortened: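 Strain with an altered DNA repair or cell cycle pathway exposed to compound. Growth then measured. Value = inhibition versus vehicle control.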

[13] = NCI Yeast Anticancer Drug Screen. Data for the mlh1 rad18 strain (AID 175); details: S. cerevisiae mlh1 rad18 strain growth inhibition, stronger effect = higher value
Procedure, shortened: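 A repair-deficient yeast strain is exposed to test compound, and growth is scored relative to vehicle-treated controls.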

[14] = NCI Yeast Anticancer Drug Screen. Data for the rad18 strain (AID 177); details: S. cerevisiae rad18 mutant growth inhibition, stronger effect = higher value
Procedure, shortened: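 DNA-repair-defective yeast; compound treatment; growth inhibition scored against vehicle.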

[15] = at 5.0 µM (retest, dose inferred, filed as 0.5)
[16] = at 50.0 µM (retest, dose inferred, filed as 5.0)

Measured: growth inhibition

O=C(CCC(=O)c1ccc(O)cc1)Oc1ccc(O)cc1
inactive: [1]; at 1.2 µM -2% | [1]; at 3.7 µM 2% | [1]; at 11.0 µM -2% | [1]; at 33.0 µM -2% | [1]; at 100.0 µM 1% | [2]; at 1.2 µM 1% | [2]; at 3.7 µM -1% | [2]; at 11.0 µM 2% | [2]; at 33.0 µM 2% | [2]; at 100.0 µM 3% | [3]; at 1.2 µM 2% | [3]; at 3.7 µM 4% | [3]; [15] -13% | [3]; at 11.0 µM 2% | [3]; at 33.0 µM 6% | [3]; [16] 16% | [3]; at 50.0 µM -2.75% | [3]; at 100.0 µM 11% | [4]; at 1.2 µM -1% | [4]; at 3.7 µM 3% | [4]; [15] -2% | [4]; at 11.0 µM 3% | [4]; at 33.0 µM 7% | [4]; [16] -11% | [4]; at 50.0 µM -22.5% | [4]; at 100.0 µM 5% | [5]; at 1.2 µM -1% | [5]; at 3.7 µM -1% | [5]; at 11.0 µM -1% | [5]; at 33.0 µM 1% | [5]; at 100.0 µM 5% | [6]; [15] -8% | [6]; [16] 10% | [6]; at 50.0 µM 2.2% | [7]; at 1.2 µM 3% | [7]; at 3.7 µM -11% | [7]; at 11.0 µM 5% | [7]; at 33.0 µM 3% | [7]; at 100.0 µM 6% | [8]; [15] -9% | [8]; [16] 40% | [8]; at 50.0 µM 8.3% | [9]; at 1.2 µM 12% | [9]; at 3.7 µM 21% | [9]; [15] 18% | [9]; at 11.0 µM 33% | [9]; at 33.0 µM 40% | [9]; [16] 67% | [9]; at 50.0 µM 29.1% | [9]; at 100.0 µM 47% | [10]; at 1.2 µM -1% | [10]; at 3.7 µM -1% | [10]; at 11.0 µM -2% | [10]; at 33.0 µM 1% | [10]; at 100.0 µM -1% | [11]; at 1.2 µM 3% | [11]; at 3.7 µM 0% | [11]; at 11.0 µM 2% | [11]; at 33.0 µM 1% | [11]; at 100.0 µM 4% | [12]; at 1.2 µM 1% | [12]; at 3.7 µM 1% | [12]; at 11.0 µM 1% | [12]; at 33.0 µM 4% | [12]; at 100.0 µM 6% | [13]; [15] -18% | [13]; [16] 25% | [13]; at 50.0 µM 1.35% | [14]; at 1.2 µM 1% | [14]; at 3.7 µM -3% | [14]; at 11.0 µM -4% | [14]; at 33.0 µM -4% | [14]; at 100.0 µM -4%
